# Assay results taken from PubChem BioAssay AID463173 (ICCB-Longwood Screening Facility, Harvard Medical School, 2010).
# In all, about 52,000 compounds went through this assay and about 1,700 (3.3%) were called active. This is one part of a sample in which actives are shown more often than they occur. A number with no mark means an inactive call. No stated cut-off is given here; in the data, active means survival mostly below about 52% (no sharp cut-off); inactive means mostly above about 56%.
# Tested on: Wild type
# Assay: S. aureus survival, RN4220 and DeltatarO strains – OD600, teichoic acid synthesis inhibitors, primary screen (AID 463173)
# Details: S. aureus RN4220 wild type/DeltatarO growth, OD600, 18 h, hits give low values, screened at 18.75 µg/mL (by protocol)
row,SMILES,survival
1,Cc1nn(C)c(C)c1S(=O)(=O)N(CC(=O)NCCc1ccccc1)c1ccc(C(C)C)cc1,86%
2,Cc1cc(-n2c(C)nc3ccccc3c2=O)ccc1NC(=O)c1ccc(C)c([N+](=O)[O-])c1,10% (active)
3,Cc1ccc(-c2cc3ncc(C(=O)c4cc([N+](=O)[O-])ccc4O)cn3n2)cc1,15% (active)
4,O=C1c2[nH]nc(-c3ccccc3O)c2C(c2ccccc2F)N1Cc1ccncc1 (centres undefined),93%
5,CCc1ccc(Nc2nnc(-c3cc4cc(OC)ccc4oc3=O)s2)cc1,138%
6,CCC(=O)Oc1c(Sc2ccc(Cl)cc2)c(C)nn1C(C)(C)C,60%
7,CCc1ccccc1N1CC(c2nc3ccccc3n2CCC2CCCCC2)CC1=O (centres undefined),25% (active)
8,COc1ccc(C(=O)Nc2cccc(-c3cn4ccsc4n3)c2)cc1OC,76%
9,CCN(CC)C(=O)c1ccc(Nc2nnc(-c3ccc(C)c(S(=O)(=O)NC)c3)c3ccccc23)cc1,79%
10,CCOC(=O)c1c(C)[nH]c(CCC(=O)Nc2ccc(C)c(F)c2)c1C,70%
11,COc1ccc(S(=O)(=O)NCCc2csc(-c3ccc(F)cc3)n2)cc1F,81%
12,COc1ccc(Cn2ccc3nc(C)c(C(=O)Nc4ccc(OC(F)(F)F)cc4)cc3c2=O)cc1,90%
13,CCc1ccc(NC(=O)C2CCN(S(=O)(=O)c3cccc(-c4noc(C)n4)c3)CC2)cc1,90%
14,O=C(CSc1nnc(-c2ccccc2Cl)o1)N1CCCc2ccccc21,35%
15,O=C(NCC(c1cccnc1)N1CCc2ccccc2C1)C(=O)Nc1cccc(Cl)c1 (centres undefined),47%
16,CC(C)(C)C1CCc2c(sc(NC(=O)c3ccncc3)c2C(=O)Nc2ccccc2Cl)C1 (centres undefined),84%
17,COc1ccccc1NC(=O)CSc1ncc2c(n1)-c1cc(Cl)ccc1N(Cc1ccccc1)S2(=O)=O,77%
18,Cc1ccc(Cl)cc1NC(=O)C1CCN(c2nnc(C)c3c(C)n(-c4ccccc4)nc23)CC1,71%
19,Cc1cc(C)c2c(-n3cccc3)c(C(=O)NCCc3ccc(Cl)cc3)sc2n1,118%
20,Cc1ccc(CSc2nc(-c3ccc(C(C)(C)C)cc3)nc3cc(=O)[nH]n23)cc1,113%
21,COc1ccc(CCN2C(=O)c3[nH]nc(-c4ccccc4O)c3C2c2ccc(OC)cc2)cc1 (centres undefined),58%
22,CCc1ccc(NC(=O)Cn2ncc3c(C)n(Cc4cccc(Cl)c4)c(C)c3c2=O)cc1,86%
23,CCOC(=O)c1c(C)[nH]c(C)c1S(=O)(=O)N1CCC(C(=O)Nc2ccc(C)c(Cl)c2)CC1,63%
24,CCCN(CCC)CC(O)Cn1cc(/C=C/C(=O)c2ccc(OCC)cc2)c2ccccc21 (centres undefined),23% (active)
